Screening results as filed in PubChem BioAssay.
GDH-TPI counter: counter-screen for M. tuberculosis FBA inhibitors: GDH-TPI coupled enzymes; GDH-TPI coupled enzyme counterscreen, NADH absorbance; inhibition, % at 4.8 µM; 360,000 compounds, 1.2% hits; AID 588335; in the data active = inhibition above about 30%;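 note: 0% = DMSO wells and 100% = wells lacking the enzyme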
BioA inh: inhibitors of Mycobacterium tuberculosis BioA enzyme; inhibition, % at 9.99 µM; AID 602481; 360,000 compounds, 0.096% hits; purified M. tuberculosis BioA enzyme, plate reader; in the data active = inhibition above about 40%; inconclusive = no clear call, values can overlap the other calls
Mtb FBA inh: inhibits M. tuberculosis FBA enzyme; inhibition, % at 1 µM; 360,000 compounds, 2.3% hits; purified M. tuberculosis FBA, fluorescence read-out; in the data active = inhibition above about 27%;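 note: 0% = vehicle and 100% = reference inhibitor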
Target sequence (P9WQA3 whole entry, looked up): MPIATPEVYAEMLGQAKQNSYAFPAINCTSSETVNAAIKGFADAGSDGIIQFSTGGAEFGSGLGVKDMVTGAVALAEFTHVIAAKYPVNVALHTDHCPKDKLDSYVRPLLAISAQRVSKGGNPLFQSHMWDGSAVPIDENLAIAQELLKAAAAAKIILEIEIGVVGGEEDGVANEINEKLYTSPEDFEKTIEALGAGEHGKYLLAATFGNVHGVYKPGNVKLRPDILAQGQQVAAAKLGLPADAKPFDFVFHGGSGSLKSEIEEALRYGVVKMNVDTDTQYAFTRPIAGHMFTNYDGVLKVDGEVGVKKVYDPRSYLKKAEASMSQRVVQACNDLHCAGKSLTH
SARS 3CLpro inh: SARS-CoV 3CLpro protease inhibition | 290,000 compounds, 0.14% hits | inhibition, % at 6 µM | recombinant SARS-CoV 3CLpro, quenched FRET peptide cleavage | AID 1706; in the data active = inhibition above about 12%
FadD28 binding: inhibitors of Mycobacterium tuberculosis FadD28 bisubstrate binding; inhibition, % at 12.5 µM; FadD28 bisubstrate probe binding, fluorescence polarization; 360,000 compounds, 0.22% hits; AID 588549; in the data active = inhibition above about 8.5%, passing the limit was not always enough; inconclusive = no clear call, values can overlap the other calls
Active calls of the source: *; ? = inconclusive; . = no result shown; + = active, no number. Most compounds without a hit are left out; they make up all but 3.1% or so of the library.

SMILES	GDH-TPI counter	BioA inh	Mtb FBA inh	SARS 3CLpro inh	FadD28 binding
CC(C)(C)n1cnc2cc(NC(=O)c3ccc(Cl)cc3)ccc21	-1.5	10.4	-1.2	1.1	-4.2
CC(=O)NCCC1CCN(c2nc3nonc3nc2N(C)Cc2ccccc2)CC1	37.2*	.	0.4	-0.5	-4.6
C/C(=N\Nc1ccc(Cl)c(C(=O)O)c1)c1ccc[nH]1	19.4	.	-0.7	-1.5	27.7*
O=C(COc1ccc(F)cc1)Nc1nc(-c2ccccn2)cs1	-4.9	-0.6	-0.6	.	-4.4
O=C(O)[C@@H]1[C@@H](CO)[C@@H]2Cn3c(ccc(-c4ccccc4)c3=O)[C@@H]2N1CCc1ccccc1	.	1.0	.	.	.
CCOP(=O)(OCC)c1nc(-c2cccc3ccccc23)oc1N1CCCCC1	1.6	.	175.0*	4.0	-1.5
CCn1c(NC(=O)c2ccc(COc3ccc(C)cc3[N+](=O)[O-])o2)nc2ccccc21	31.8*	-0.7	0.9	2.3	1.0
COC(=O)C[C@@H]1C[C@@H]2c3cc(NC(=O)Cc4ccncc4)ccc3O[C@@H]2[C@H](CO)O1	.	-1.9	.	.	.
O=S(=O)(N[C@H]1CC[C@@H](CCn2cc(-c3cccc(F)c3)nn2)O[C@H]1CO)c1ccc(Cl)cc1	.	4.0	.	.	.
COc1ccc(C2C3=C(CC(c4ccco4)CC3=O)Nc3ccccc3N2C(C)=O)cc1 (stereo not given)	33.9*	8.6	0.5	-6.2	-1.7
O=C(O)CC/C(=C\c1ccc(N2CCCC2)c([N+](=O)[O-])c1)c1nc2ccccc2s1	18.2	.	-5.1	0.7	?
CCOC(=O)c1sc(=S)n(C)c1NC(=O)c1ccccc1Cl	39.5*	-1.3	0.0	-2.2	-3.0
CC(=O)Oc1c(Cl)cc(Cl)cc1/C=C/c1ccc2ccccc2n1	9.4	0.8	-0.5	0.9	0.0
O=C(N/N=C/c1cn(-c2ccccc2)nc1-c1cc2ccccc2o1)c1ccccc1Br	30.9*	-1.1	2.5	2.2	-1.6
O=C(c1ccc2nc(-c3ccco3)c(-c3ccco3)nc2c1)N1CCN(c2ccccc2)CC1	11.2	-0.5	0.0	-5.9	-3.1
C/C(=N\NC(=O)c1ccc(N2CCCC2=O)cc1)c1ccc(O)cc1O	33.2*	-0.3	3.0	-5.7	-1.8
CC(=O)Oc1ccc2c(c1)Oc1cc(OC(C)=O)ccc1C21OC(=O)c2ccccc21	-4.6	.	-5.7	-86.1	40.7*
Cc1noc(/C=C/N(C)C)c1S(=O)(=O)N1CCC(C(=O)NC(C)(C)C)CC1	41.0*	0.1	-2.7	-0.8	0.1
CCc1ccc(S(=O)(=O)ON2C(=O)c3ccccc3C2=O)cc1	14.2	-0.3	30.2*	1.8	0.0
COc1cccc(C(=O)NCC(=O)N2CCC3(CC2)NCCc2[nH]cnc23)c1OC	50.9*	0.2	6.6	2.4	-0.2
CCOC(=O)c1cc(-c2ccccc2)nc2nc(N(CC)CC)sc12	10.4	.	65.2*	3.1	-1.5
Cc1cc(=O)[nH]c(N/N=C/C=C/c2ccccc2)n1	37.5*	.	-2.0	-0.3	0.5
O=C(C1CC1)N1C[C@H]2[C@@H](c3ccccc31)[C@H](CO)N2C(=O)c1cccc(F)c1	.	-2.8	.	.	.
COc1ccc(S(=O)(=O)Nc2ccc3c(c2)C(=O)N([C@@H](C)CO)C[C@@H](C)[C@H](CN(C)C)OCCCC[C@@H](C)O3)cc1	.	-0.1	.	.	.
CC(=O)Nc1ccc(N=Nc2ccccc2)cc1	35.9*	.	-4.3	5.3	0.6
SMILES	GDH-TPI counter	BioA inh	Mtb FBA inh	SARS 3CLpro inh	FadD28 binding
O=C(NN=Cc1ccc(N(CCCl)CCCl)cc1)c1cc(=O)[nH]c(=O)[nH]1	49.6*	0.2	-2.6	.	-3.4
COc1cc(OC)c(/C=N/NC(N)=S)cc1Br	34.7*	.	-0.6	-1.4	0.5
COc1ccc(C(C(=O)NCC2CCCO2)N(Cc2ccccc2)C(=O)c2snc(C(N)=O)c2N)cc1OC (stereo not given)	7.6	0.2	4.2	-4.4	-3.7
C[C@@H]1CCCCO[C@H](CN(C)C(=O)C2CCCCC2)[C@H](C)CN([C@@H](C)CO)C(=O)c2cc(NS(C)(=O)=O)ccc2O1	.	-0.5	.	.	.
C[C@@H]1CCCCO[C@H](CN(C)Cc2ccncc2)[C@H](C)CN([C@@H](C)CO)C(=O)c2cc(NC(=O)c3ccncc3)ccc2O1	.	-0.2	.	.	.
COc1ccc(C2CC(=O)c3c(O)cc(O)cc3O2)cc1O (stereo not given)	12.8	0.9	-1.9	.	-6.6
O=C(NN1C(=O)/C(=C/c2ccc(O)cc2)SC1=S)c1cccc(O)c1	7.1	-26.1	-12.8	0.4	19.1*
CCCc1[nH]n(-c2ccc([N+](=O)[O-])cc2)c(=O)c1C=NCCCn1ccnc1	31.9*	2.0	-1.0	5.6	-1.2
CN(CC(=O)OCC(=O)NC(=O)c1cccn1C)S(=O)(=O)c1ccc(Cl)cc1	6.8	-1.0	192.7*	-2.4	-2.9
O=c1cc(-c2ccccc2)c2cc(Cl)c(O)c(CN3CCOCC3)c2o1	7.2	-0.4	8.6	3.7	0.9
OCCCCNc1cccc2ccccc12	9.2	0.7	161.2*	2.4	-0.4
CCC(C(=O)Nc1ccc2c(c1)OCCO2)n1nnc2ccccc2c1=O (stereo not given)	-1.3	.	-2.0	-0.5	-4.9
COCCCNc1nc2nonc2nc1N(C)CC1CCCN1C (stereo not given)	36.1*	.	1.3	2.0	-0.9
Cc1ccc(NC(=O)CC2S/C(=N/N=C/c3c[nH]c4ccccc34)NC2=O)cc1 (stereo not given)	38.6*	-0.4	-2.0	-0.1	0.2
C[C@@H]1CN([C@@H](C)CO)C(=O)CCCn2cc(nn2)CO[C@@H]1CN(C)Cc1ccc(O)cc1	.	0.1	.	.	.
C[C@@H]1CN([C@H](C)CO)C(=O)c2cc(C3=CCCC3)cnc2O[C@H]1CN(C)S(=O)(=O)c1cn(C)cn1	.	-1.3	.	.	.
Cc1cc2n(c(=O)c1C#N)CCCN2c1ccccc1	58.2*	7.4	4.2	-0.2	0.1
C[C@@H]1CN([C@@H](C)CO)C(=O)c2cccc(NC(=O)C3CCCCC3)c2O[C@@H]1CN(C)C	.	-1.6	.	.	.
COc1ccc(/C=N/NC(=O)C(=O)Nc2ccccn2)cc1OC	42.9*	-0.7	-2.2	3.0	-1.8
COc1ccc(N=C2S/C(=C\c3ccco3)C(=O)N2CC(C)C)cc1	-2.5	-0.5	-1.3	1.4	-1.1
CSc1ccc(/C=N/Nc2cccc(C(=O)O)c2)cc1	11.5	.	4.9	-1.1	12.8*
CCOC(=O)c1sc(NC(=O)c2ccc(OC)cc2)nc1C	6.2	-1.6	5.2	-2.0	-3.2
Cc1noc(/C=C/N(C)C)c1S(=O)(=O)N1CCCC(C(=O)NC2CCCCC2C)C1 (stereo not given)	62.5*	-4.5	-1.7	-4.1	?
CC(C)(C)n1nnnc1C(c1cc2cc3c(cc2[nH]c1=O)OCO3)N1CCN(c2ccccc2)CC1 (stereo not given)	15.5	2.0	25.9	-3.8	-2.4
C[C@@H]1CN([C@@H](C)CO)C(=O)c2cccc(NS(=O)(=O)c3ccc(Cl)cc3)c2O[C@H]1CN(C)Cc1ccc(Cl)c(Cl)c1	.	1.3	.	.	.
CCN(CC)c1ccc(/C=N/NC(=O)c2cccc(S(=O)(=O)N3CCOCC3)c2)cc1	32.2*	-2.0	-0.4	-1.4	-0.2
Cc1noc(C)c1S(=O)(=O)Nc1ccc2c(c1)CC(=O)N([C@H](C)CO)C[C@H](C)[C@@H](CN(C)C)O2	.	-2.1	.	.	.
CC(C)C#Cc1ccc2c(c1)O[C@H](CN(C)S(=O)(=O)c1cn(C)cn1)[C@@H](C)CN([C@@H](C)CO)S2(=O)=O	.	1.7	.	.	.
CN1CCN(C(=O)C[C@H]2CC[C@H](NC(=O)c3ccc4c(c3)OCO4)[C@H](CO)O2)CC1	.	-0.5	.	.	.
